Data from PubChem BioAssay AID1159580 (chemical genetic matrix, 2015).
Several values for one entry are separate records, joined by “and”; a condition that tells them apart may be missing. Identical values can stand only once. In all, about 5,500 compounds went through this assay and about 2,000 (36%) were called active. About 18% were inconclusive and are not listed. No stated cut-off is given here; in the data, active means normalized growth mostly below about 0.91 (no sharp cut-off); inconclusive means no clear call, values can overlap the other calls; inactive means mostly above about 0.92. The list shows a part of the results.

Test: chemical genetic growth profiling, strain panel (AID 1159580);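 further: tested at 20 µM; growth read once vehicle control cultures reached saturation at 30 °C; 1 = growth at the plate median or of vehicle wells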
Conditions: S. cerevisiae deletion strains, growth OD

Measured: normalized growth

CO/N=C(\C(=O)N[C@@H]1C(=O)N2C(C(=O)O)=C(COC(C)=O)CS[C@H]12)c1csc(N)n1
inactive: locus YAL021C, strain ccr4, stronger effect = lower value 0.961 | locus YAL026C, strain drs2, stronger effect = lower value 0.983 | locus YAL030W, strain snc1, stronger effect = lower value 0.983 | locus YBL061C, strain skt5, stronger effect = lower value 0.993 | locus YBR009C, strain hhf1, stronger effect = lower value 0.973 | locus YBR021W, strain FUR4, stronger effect = lower value 1 | locus YBR023C, strain chs3, stronger effect = lower value 1.02 | locus YBR171W, strain sec66, stronger effect = lower value 0.993 | locus YBR229C, strain ROT2, stronger effect = lower value 0.954 | locus YBR231C, strain swc5, stronger effect = lower value 0.975 | locus YBR279W, strain paf1, stronger effect = lower value 1 | locus YCL011C, strain gbp2, stronger effect = lower value 0.954 | locus YCL016C, strain dcc1, stronger effect = lower value 0.961 | locus YCL029C, strain bik1, stronger effect = lower value 0.998 | locus YCL061C, strain MRC1, stronger effect = lower value 0.964 | locus YCL069W, strain vba3, stronger effect = lower value 0.995 | locus YCR088W, strain abp1, stronger effect = lower value 0.985 | locus YDL005C, strain med2, stronger effect = lower value 0.992 | locus YDL035C, strain GPR1, stronger effect = lower value 0.959 | locus YDL040C, strain nat1, stronger effect = lower value 0.989 | locus YDL074C, strain BRE1, stronger effect = lower value 1.02 | locus YDL101C, strain DUN1, stronger effect = lower value 0.99 | locus YDL185W, strain tfp1, stronger effect = lower value 0.965 | locus YDL192W, strain arf1, stronger effect = lower value 0.982 | locus YDR001C, strain nth1, stronger effect = lower value 0.976 | locus YDR069C, strain doa4, stronger effect = lower value 0.996 | locus YDR101C, strain arx1, stronger effect = lower value 0.975 | locus YDR137W, strain rgp1, stronger effect = lower value 0.938 | locus YDR159W, strain sac3, stronger effect = lower value 0.985 | locus YDR162C, strain NBP2, stronger effect = lower value 0.954 | locus YDR195W, strain ref2 0.989 | locus YDR297W, strain sur2, stronger effect = lower value 0.986 | locus YDR318W, strain mcm21, stronger effect = lower value 0.996 | locus YDR334W, strain swr1, stronger effect = lower value 0.976 | locus YDR335W, strain msn5, stronger effect = lower value 0.992 | locus YDR388W, stronger effect = lower value 0.992 | locus YDR392W, strain spt3, stronger effect = lower value 0.896 | locus YDR502C, strain sam2, stronger effect = lower value 1 | locus YEL003W, strain gim4, stronger effect = lower value 1.02 | locus YEL037C, strain rad23, stronger effect = lower value 0.991 | locus YEL061C, strain CIN8 (second series), stronger effect = lower value 0.989 | locus YEL061C, strain CIN8, stronger effect = lower value 0.995 | locus YER015W, strain faa2, stronger effect = lower value 0.979 | locus YER016W, strain bim1, stronger effect = lower value 0.99 | locus YER110C, stronger effect = lower value 0.992 | locus YER111C, strain swi4, stronger effect = lower value 1 | locus YER155C, strain BEM2 (second series), stronger effect = lower value 0.965 | locus YER155C, strain BEM2, stronger effect = lower value 1 | locus YER167W, strain BCK2, stronger effect = lower value 1.02 | locus YFR010W, strain ubp6, stronger effect = lower value 0.97 | locus YGL078C, strain dbp3, stronger effect = lower value 0.998 | locus YGL086W, strain mad1, stronger effect = lower value 0.984 | locus YGL167C, strain pmr1, stronger effect = lower value 1.01 | locus YGL173C, strain kem1, stronger effect = lower value 1.01 | locus YGL227W, strain vid30, stronger effect = lower value 0.993 | locus YGL240W, strain doc1, stronger effect = lower value 0.996 | locus YGL248W, strain PDE1, stronger effect = lower value 1.02 | locus YGL253W, strain hxk2, stronger effect = lower value 1 | locus YGR135W, strain pre9, stronger effect = lower value 1.05 | locus YGR229C, strain SMI1, stronger effect = lower value 0.979 | locus YGR252W, strain gcn5, stronger effect = lower value 1.05 | locus YHR013C, strain ard1, stronger effect = lower value 0.94 | locus YHR027C, strain rpn1, stronger effect = lower value 0.987 | locus YHR030C, strain SLT2, stronger effect = lower value 0.988 and 1.01 | locus YHR079C, strain IRE1 (second series), stronger effect = lower value 0.998 | locus YHR079C, strain IRE1, stronger effect = lower value 0.992 | locus YHR094C, strain hxt1, stronger effect = lower value 0.994 | locus YHR129C, strain ARP1, stronger effect = lower value 0.99 | locus YHR142W, strain chs7, stronger effect = lower value 0.993 | locus YHR200W, strain rpn10, stronger effect = lower value 0.981 | locus YIL066C, strain RNR3, stronger effect = lower value 0.976 | locus YIL073C, strain SPO22, stronger effect = lower value 1.06 | locus YIL125W, strain kgd1, stronger effect = lower value 0.986 | locus YIR030C, strain dcg1, stronger effect = lower value 0.996 | locus YJL092W, strain hpr5, stronger effect = lower value 0.974 | locus YJL095W, strain BCK1 (second series), stronger effect = lower value 0.97 | locus YJL095W, strain BCK1, stronger effect = lower value 1.06 and 0.972 | locus YJL115W, strain asf1, stronger effect = lower value 0.968 | locus YJL129C, strain trk1, stronger effect = lower value 0.989 | locus YJL134W, strain LCB3, stronger effect = lower value 0.989 | locus YJL154C, strain vps35, stronger effect = lower value 0.968 | locus YJL164C, strain tpk1, stronger effect = lower value 0.975 | locus YJL166W, strain qcr8, stronger effect = lower value 1.01 | locus YJL168C, strain set2, stronger effect = lower value 0.991 | locus YJL187C, strain SWE1 (second series), stronger effect = lower value 1.01 | locus YJL187C, strain SWE1, stronger effect = lower value 0.984 | locus YJR043C, strain POL32, stronger effect = lower value 0.958 | locus YJR066W, strain TOR1, stronger effect = lower value 0.983 | locus YKL009W, strain mrt4, stronger effect = lower value 1.03 | locus YKL068W, stronger effect = lower value 0.986 | locus YKL085W, strain MDH1 (second series), stronger effect = lower value 0.994 | locus YKL085W, strain MDH1, stronger effect = lower value 0.994 | locus YKL160W, strain elf1, stronger effect = lower value 1.02 | locus YKL190W, strain CNB1, stronger effect = lower value 1 | locus YKR001C, strain vps1, stronger effect = lower value 0.992 | locus YKR026C, strain gcn3, stronger effect = lower value 0.964 | locus YKR091W, strain srl3, stronger effect = lower value 0.962 | locus YLL001W, strain dnm1, stronger effect = lower value 1.01 | locus YLL026W, stronger effect = lower value 0.996 | locus YLL041C, strain sdh2, stronger effect = lower value 1 | locus YLR027C, strain aat2, stronger effect = lower value 0.977 | locus YLR039C, strain RIC1, stronger effect = lower value 0.993 | locus YLR058C, strain SHM2, stronger effect = lower value 0.986 | locus YLR102C, strain apc9, stronger effect = lower value 0.997 | locus YLR113W, strain HOG1, stronger effect = lower value 0.99 | locus YLR221C, strain rsa3, stronger effect = lower value 1 | locus YLR258W, strain gsy2, stronger effect = lower value 0.974 | locus YLR262C, strain YPT6 (second series), stronger effect = lower value 1 | locus YLR262C, strain YPT6, stronger effect = lower value 0.954 | locus YLR268W, strain sec22, stronger effect = lower value 0.973 | locus YLR320W, strain mms22, stronger effect = lower value 0.96 | locus YLR330W, strain CHS5, stronger effect = lower value 0.988 | locus YLR342W, strain FKS1 (second series), stronger effect = lower value 0.995 | locus YLR342W, strain FKS1, stronger effect = lower value 0.994 | locus YLR357W, strain rsc2, stronger effect = lower value 1.03 | locus YLR370C, strain arc18, stronger effect = lower value 0.994 | locus YLR371W, strain rom2, stronger effect = lower value 0.994 | locus YLR384C, strain iki3, stronger effect = lower value 0.983 | locus YLR418C, strain cdc73, stronger effect = lower value 1.01 | locus YML016C, strain PPZ1, stronger effect = lower value 0.993 | locus YML032C, strain rad52, stronger effect = lower value 0.993 | locus YML120C, strain ndi1, stronger effect = lower value 0.989 | locus YML124C, strain tub3, stronger effect = lower value 0.993 | locus YMR058W, strain fet3, stronger effect = lower value 0.99 | locus YMR078C, strain ctf18, stronger effect = lower value 0.98 | locus YMR125W, strain sto1, stronger effect = lower value 1.02 | locus YMR129W, stronger effect = lower value 0.968 | locus YMR205C, strain PFK2, stronger effect = lower value 1 | locus YMR223W, strain ubp8, stronger effect = lower value 1.03 | locus YMR231W, strain pep5, stronger effect = lower value 0.999 | locus YMR307W, strain GAS1, stronger effect = lower value 1 | locus YNL067W, strain RPL9B, stronger effect = lower value 1.01 | locus YNL071W, strain lat1, stronger effect = lower value 0.989 | locus YNL128W, strain TEP1, stronger effect = lower value 0.996 | locus YNL183C, strain NPR1, stronger effect = lower value 0.91 | locus YNL209W, strain ssb2, stronger effect = lower value 0.99 | locus YNL233W, strain BNI4, stronger effect = lower value 1.03 | locus YNL248C, strain rpa49, stronger effect = lower value 0.977 | locus YNL250W, strain rad50, stronger effect = lower value 1.01 | locus YNL271C, strain bni1, stronger effect = lower value 1.01 | locus YNL298W, strain CLA4, stronger effect = lower value 0.989 | locus YNL307C, strain MCK1, stronger effect = lower value 0.994 | locus YNL322C, strain KRE1 (second series), stronger effect = lower value 0.971 | locus YNL322C, strain KRE1, stronger effect = lower value 1 | locus YNR049C, strain mso1, stronger effect = lower value 0.981 | locus YNR052C, strain pop2, stronger effect = lower value 0.992 | locus YOL006C, strain TOP1, stronger effect = lower value 1.15 | locus YOL012C, strain htz1 0.969 | locus YOL147C, strain pex11, stronger effect = lower value 1 | locus YOR001W, strain rrp6, stronger effect = lower value 1.01 | locus YOR061W, strain CKA2, stronger effect = lower value 0.976 | locus YOR069W, strain VPS5, stronger effect = lower value 0.988 | locus YOR070C, strain gyp1, stronger effect = lower value 0.995 | locus YOR080W, strain dia2, stronger effect = lower value 0.992 | locus YOR083W, strain WHI5, stronger effect = lower value 1.02 | locus YOR106W, strain vam3, stronger effect = lower value 0.997 | locus YOR136W, strain idh2, stronger effect = lower value 0.984 | locus YOR144C, strain elg1, stronger effect = lower value 0.99 | locus YOR184W, strain ser1, stronger effect = lower value 0.986 | locus YOR231W, strain MKK1, stronger effect = lower value 0.971 | locus YOR265W, strain rbl2, stronger effect = lower value 0.99 | locus YOR270C, strain vph1, stronger effect = lower value 1.05 | locus YOR290C, strain snf2, stronger effect = lower value 0.946 | locus YOR316C, strain cot1, stronger effect = lower value 0.984 | locus YPL051W, strain arl3, stronger effect = lower value 1.01 | locus YPL055C, strain LGE1, stronger effect = lower value 1.01 | locus YPL078C, strain atp4, stronger effect = lower value 0.968 | locus YPL106C, strain sse1, stronger effect = lower value 0.963 | locus YPL240C, strain hsp82, stronger effect = lower value 1.01 | locus YPL256C, strain CLN2, stronger effect = lower value 1 | locus YPR119W, strain clb2, stronger effect = lower value 0.991 | locus YPR141C, strain kar3, stronger effect = lower value 0.992 | locus YPR163C, strain tif3, stronger effect = lower value 0.988 | locus YPR167C, strain met16, stronger effect = lower value 0.998 | strain wtn01, stronger effect = lower value 0.999
